Results published in PubChem BioAssay AID2562 (National Center for Advancing Translational Sciences (NCATS), 2010).
Records with an inconclusive call do not appear. The source made the active and inactive calls. The call rests on the fitted dose curve; in most records, active means well fitted curve in the direction sought with a large enough effect; inconclusive means small, poorly fitted or top-dose-only effect, or effect the other way, or another doubt; inactive means no such curve, though single readings can be large or run the other way.

target: Pyruvate kinase PKLR (Homo sapiens) (UniProt P30613); assay: Secondary LDH Assay for Activators of Human Reticulocyte Pyruvate Kinase: for Probe SAR; conditions: purified hPK-R, LDH-coupled NADH fluorescence kinetic; series mostly up to 58.4 µM
Description: NIH Chemical Genomics Center [NCGC] Wael M. Rabeh, Lyudmila Nedyalkova and Hee-Wan Park [Structural Genomics Consortium, 100 College St. Toronto, Ontario, Canada] NCGC Assay Overview: Human pyruvate kinase reticulocyte (hPK-R) enzyme was supplied as a highly purified (>95% pure) preparation from Structural Genomics Consortium in Toronto (Ontario, Canada) and a secondary assay was used to evaluate compounds. This assay couples the formation of pyruvate from hPK-R using lactate dehydrogenase (LDH) and NADH. The depletion of NADH is followed in a fluorescent-based kinetic assay that follows the formation of pyruvate to lactate, as catalyzed LDH. Pyruvate kinase substrates, PEP and ADP, were present in the assay at 0.1 mM and 4 mM respectively. In this kinetic assay initial rates were determined by following the fluorescence of NADH depletion.
NCGC Assay Protocol Summary: Three uL of substrate mix (final concentration, 50 mM Tris-Cl pH 8.0, 200 mM KCl, 15 mM MgCl2, 0.1 mM PEP, 4.0 mM ADP, and 0.2 mM NADH) was dispensed into black-solid 1536 well plates. 23 nL of compounds were delivered by a pin tool and 1 uL of enzyme mix (final concentrations, 10 nM hPK-R and 1 uM of LDH) was added. Plates were immediately placed in ViewLux (Perkin Elmer) and NADH fluorescence was determined at 30 second exposure intervals for between 3 and 6 minutes. Data were normalized to the uninhibited and EC100 activation using known activators such as fructose-bis-phosphate.

Pyruvate kinase PKLR (Homo sapiens), sequence (P30613 whole entry, looked up): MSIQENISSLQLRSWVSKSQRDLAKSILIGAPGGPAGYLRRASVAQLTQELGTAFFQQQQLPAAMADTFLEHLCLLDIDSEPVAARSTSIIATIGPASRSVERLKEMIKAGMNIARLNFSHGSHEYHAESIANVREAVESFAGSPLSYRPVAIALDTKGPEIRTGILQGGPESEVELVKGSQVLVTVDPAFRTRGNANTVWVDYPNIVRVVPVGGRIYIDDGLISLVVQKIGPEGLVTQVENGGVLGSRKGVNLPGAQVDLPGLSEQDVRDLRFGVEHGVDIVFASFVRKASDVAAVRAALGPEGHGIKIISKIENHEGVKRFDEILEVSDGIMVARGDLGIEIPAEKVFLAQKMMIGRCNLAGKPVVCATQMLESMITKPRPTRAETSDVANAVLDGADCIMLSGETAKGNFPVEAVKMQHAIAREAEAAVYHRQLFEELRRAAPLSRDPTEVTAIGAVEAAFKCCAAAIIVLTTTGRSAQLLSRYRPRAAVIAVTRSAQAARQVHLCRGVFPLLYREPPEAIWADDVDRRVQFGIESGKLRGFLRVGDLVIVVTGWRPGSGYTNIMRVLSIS

Potency, inactive:
Cc1ccc(NS(=O)(=O)c2ccc3c(c2)n(C)c(=O)n3C)cc1C, O=S1(=O)N=C(Oc2ccccc2)c2ccccc21, Fc1ccccc1-c1ccc(-c2nc3ccc(Cl)cn3c2Nc2ccc(Cl)cc2)o1, Cc1ccc(NS(=O)(=O)c2cc3c(cc2N2CCCCC2)NC(=O)CC3)cc1C, O=C1CCc2cc(S(=O)(=O)Nc3ccccc3Cl)ccc2N1, Cc1ccc(NS(=O)(=O)c2cc3c(cc2-c2ccsc2)NC(=O)CO3)cc1C, COc1cccc(NS(=O)(=O)c2ccc3c(c2)CCC(=O)N3)c1, Cc1ccc(NS(=O)(=O)c2cc3c(cc2Cl)NC(=O)CO3)cc1C, O=C1c2ccccc2C(=O)N1c1ccc2ncccc2c1, O=C1NS(=O)(=O)c2ccccc21, Cc1ccc(C)c(OC2=NS(=O)(=O)c3ccccc32)c1, O=C1c2ccccc2C(=O)N1c1cc(=O)c2ccccc2[nH]1, O=C1CCc2cc(S(=O)(=O)Nc3cccc(F)c3)ccc2N1, Cc1ccc(NS(=O)(=O)c2ccc3c(c2)oc(=O)n3C)cc1C, CNc1cccc(S(=O)(=O)N2CCN(S(=O)(=O)c3ccc4c(c3)OCCO4)CC2)c1, Cc1ccc(NS(=O)(=O)c2ccc3c(c2)NC(=O)CO3)cc1C, COc1cccc(Cn2ncc3c4sc(S(C)=O)cc4n(C)c3c2=O)c1 (stereo not given), CNc1cc2c(cc1S(=O)(=O)Nc1ccc(C)c(C)c1)CCC(=O)N2, Cc1ccn2c(NC3CCCCC3)c(-c3ccc(C)o3)nc2c1, O=C1c2ccccc2C(=O)N1c1cccnc1, O=C1c2ccccc2C(=O)N1c1cnc2ccccc2c1, O=C1c2ccccc2C(=O)N1c1cccc2ccncc12, O=C1c2ccccc2C(=O)N1c1cccc2cnccc12, COc1ccccc1NS(=O)(=O)c1ccc2c(c1)CCC(=O)N2, O=C1c2ccccc2C(=O)N1Cc1cccnc1, O=C1c2ccccc2C(=O)N1c1ccc2ccccc2n1, Cc1ccccc1Nc1c(-c2ccc(Cl)s2)nc2ccccn12, Cc1ccc(NS(=O)(=O)c2ccc3c(c2)CCC(=O)N3)cc1, CC(=O)Nc1cccc(S(=O)(=O)Nc2ccc(C)c(C)c2)c1, Cc1ccc(N[S+](=O)([O-])c2cc3c(cc2CCc2ccccc2)NC(=O)CO3)cc1C, COc1cccc(N2C(=O)c3ccccc3C2=O)c1, Cc1ccc(NS(=O)(=O)c2ccc(-c3ccccc3)cc2)cc1C, Cc1ccc(NS(=O)(=O)c2ccc3c(c2)C(Cl)(Cl)C(=O)N3)cc1C, O=C1c2ccccc2C(=O)N1c1cccc2ncccc12, Cc1ccc(NS(=O)(=O)c2cc3c(cc2Cl)NC(=O)C3)cc1C, O=C1c2ccccc2C(=O)N1c1ccc(O)cc1, Cc1ccc(N2C(=O)c3ccccc3C2=O)c(C)c1, O=C1c2ccccc2C(=O)N1c1ccncc1, Cc1ccc(NS(=O)(=O)c2cc3c(cc2C)OCC(=O)N3)cc1C, Cc1ccc(NS(=O)(=O)c2ccc(N3CCCC3=O)cc2)cc1C
